The campaign covered roughly 100,000 compounds. About 4,200 (4.2%) were called active. The full list was thinned out, with actives kept by preference. Unmarked numbers belong to inactive results.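 How the source made its calls: active means single-dose well whose peak fluorescence ratio is a statistical outlier from its plate by either plate-standardised score or position-corrected B-score; inactive means the rest.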
target: Voltage-dependent T-type calcium channel subunit alpha-1H (Homo sapiens) (UniProt O95180); assay: Cav3.2 calcium influx blockers – cell-based, Fluo-4 calcium fluorescence, FDSS, MLSMR library, primary screen (AID 449739); conditions: Cav3.2-expressing cells, at 10 µM, active compounds read low
Sequence (O95180 whole entry, looked up): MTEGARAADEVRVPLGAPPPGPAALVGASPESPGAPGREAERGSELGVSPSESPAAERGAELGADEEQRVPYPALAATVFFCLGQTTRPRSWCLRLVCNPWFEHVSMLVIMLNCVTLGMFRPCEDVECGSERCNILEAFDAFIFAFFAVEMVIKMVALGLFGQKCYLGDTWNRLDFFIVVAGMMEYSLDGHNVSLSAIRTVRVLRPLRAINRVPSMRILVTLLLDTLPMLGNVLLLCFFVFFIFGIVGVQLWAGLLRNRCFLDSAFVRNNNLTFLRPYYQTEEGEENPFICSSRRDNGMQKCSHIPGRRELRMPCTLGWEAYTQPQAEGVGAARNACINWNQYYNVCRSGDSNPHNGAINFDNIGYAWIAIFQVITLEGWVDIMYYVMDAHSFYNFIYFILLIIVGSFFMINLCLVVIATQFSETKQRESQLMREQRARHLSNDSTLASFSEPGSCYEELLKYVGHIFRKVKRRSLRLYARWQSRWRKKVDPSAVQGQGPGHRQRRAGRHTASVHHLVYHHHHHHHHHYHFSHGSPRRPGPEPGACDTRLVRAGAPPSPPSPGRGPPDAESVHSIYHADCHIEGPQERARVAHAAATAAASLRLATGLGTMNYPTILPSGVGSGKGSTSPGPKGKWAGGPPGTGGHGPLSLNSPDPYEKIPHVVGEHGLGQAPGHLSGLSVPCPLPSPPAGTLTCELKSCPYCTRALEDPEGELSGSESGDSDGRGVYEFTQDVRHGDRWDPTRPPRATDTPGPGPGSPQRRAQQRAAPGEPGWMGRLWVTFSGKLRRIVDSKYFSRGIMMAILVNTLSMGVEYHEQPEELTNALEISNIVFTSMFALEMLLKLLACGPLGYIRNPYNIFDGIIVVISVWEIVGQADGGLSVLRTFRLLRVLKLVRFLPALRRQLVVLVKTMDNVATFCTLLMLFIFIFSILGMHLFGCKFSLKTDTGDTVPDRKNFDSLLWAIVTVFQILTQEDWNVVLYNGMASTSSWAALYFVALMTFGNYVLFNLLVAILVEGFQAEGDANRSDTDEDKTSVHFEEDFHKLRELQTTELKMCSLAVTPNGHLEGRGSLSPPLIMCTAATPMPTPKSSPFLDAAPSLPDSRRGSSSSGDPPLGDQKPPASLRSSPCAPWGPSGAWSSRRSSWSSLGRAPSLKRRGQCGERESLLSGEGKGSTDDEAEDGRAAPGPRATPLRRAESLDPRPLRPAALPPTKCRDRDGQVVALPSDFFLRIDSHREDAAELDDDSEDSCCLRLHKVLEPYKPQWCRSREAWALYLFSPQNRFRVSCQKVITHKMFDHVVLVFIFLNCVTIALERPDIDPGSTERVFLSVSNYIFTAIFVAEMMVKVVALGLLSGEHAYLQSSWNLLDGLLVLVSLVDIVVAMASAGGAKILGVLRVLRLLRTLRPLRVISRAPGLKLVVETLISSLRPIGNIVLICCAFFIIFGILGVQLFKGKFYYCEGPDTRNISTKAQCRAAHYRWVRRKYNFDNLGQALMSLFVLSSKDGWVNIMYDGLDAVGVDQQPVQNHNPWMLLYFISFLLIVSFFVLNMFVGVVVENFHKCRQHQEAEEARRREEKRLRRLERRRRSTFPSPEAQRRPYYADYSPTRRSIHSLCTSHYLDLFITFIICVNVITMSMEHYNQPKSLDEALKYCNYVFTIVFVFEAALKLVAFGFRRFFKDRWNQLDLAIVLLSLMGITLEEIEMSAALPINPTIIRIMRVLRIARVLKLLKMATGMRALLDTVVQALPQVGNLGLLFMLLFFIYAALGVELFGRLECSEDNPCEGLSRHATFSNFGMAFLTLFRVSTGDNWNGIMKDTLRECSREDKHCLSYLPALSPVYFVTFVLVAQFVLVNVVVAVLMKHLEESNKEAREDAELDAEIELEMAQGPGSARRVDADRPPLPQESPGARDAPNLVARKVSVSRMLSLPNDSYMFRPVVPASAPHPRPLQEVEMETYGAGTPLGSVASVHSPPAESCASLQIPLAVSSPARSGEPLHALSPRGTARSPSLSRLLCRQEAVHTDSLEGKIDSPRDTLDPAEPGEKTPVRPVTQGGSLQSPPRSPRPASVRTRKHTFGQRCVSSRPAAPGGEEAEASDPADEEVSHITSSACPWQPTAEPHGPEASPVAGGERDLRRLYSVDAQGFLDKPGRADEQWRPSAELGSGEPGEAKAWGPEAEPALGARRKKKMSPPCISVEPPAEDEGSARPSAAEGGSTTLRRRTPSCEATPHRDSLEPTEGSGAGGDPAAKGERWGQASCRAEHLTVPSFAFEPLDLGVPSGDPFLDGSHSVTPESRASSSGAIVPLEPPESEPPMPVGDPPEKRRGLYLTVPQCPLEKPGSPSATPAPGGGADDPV

| SMILES | B-score |
| --- | --- |
| C=CC(COCc1ccccc1)N(Cc1ccccc1)S(=O)(=O)c1ccccc1Br (stereo not drawn) | -0.978 |
| CC1=CC(C)(C)Nc2ccc(OC(=O)CN3C(=O)C4CCCCC4C3=O)cc21 (stereo not drawn) | -0.00954 |
| CCCCNC(=O)C(=O)c1ccccc1NC(C)=O | 0.725 |
| CC(C)N(c1ccccc1)c1ncnc(NCCC(=O)O)c1[N+](=O)[O-] | 0.156 |
| O=C(O)c1cnn2c(C(F)(F)F)cc(-c3ccccc3)nc12 | 1.18 |
| COC(=O)C(C)n1cnc2c(nnn2-c2cccc(Cl)c2)c1=O (stereo not drawn) | -0.438 |
| COc1ccc(-c2[nH]nc(-c3ccccc3)c2-c2nc3ccccc3[nH]2)cc1 | -6.24 (active) |
| c1ccc(-n2nnnc2NC2CCCCCC2)cc1 | 0.00228 |
| CNC(=O)c1[nH]cnc1C(=O)N[C@@H](CC(C)C)C(=O)OCc1ccccc1 | -0.016 |
| COCCCn1c(SCC(=O)Nc2ccccc2)nnc1-c1ccncc1 | -1.03 |
| O=S(=O)(c1cnccc1N1CCN(/N=C/c2ccc(Br)cc2)CC1)N1CCCCC1 | -0.791 |
| O=C(Cn1nnc(-c2ccc(CN3CCOCC3)cc2)n1)NC1CCCCC1 | -0.444 |
| CC(C)C[C@H](CO)Nc1nc(N(C)c2cccc(Cl)c2)c2ncn(C(C)C)c2n1 | -3.33 (active) |
| CSc1cc(C)n(-c2ccccc2C)c(=S)c1C(C)=O | 0.0764 |
| CCC(C)NC(=O)c1c(N)n(/N=C/c2cccs2)c2nc3ccccc3nc12 (stereo not drawn) | -0.663 |
| O=C(c1ccc(-n2cnnn2)cc1)N1CCN(C(c2ccccc2)c2ccccc2)CC1 | -4.29 (active) |
| CNC(=O)c1[nH]cnc1C(=O)N[C@@H](CC(C)C)C(=O)OC(C)(C)C | 0.371 |
| COCCn1c(-c2ccc(OC)c(OC)c2)nc2ccccc21 | 0.414 |
| CNC(=S)N1N=C(c2ccccc2)CC1c1ccc(Br)cc1 (stereo not drawn) | -7.33 (active) |
| CCCC(=O)NC(C)C(c1cccs1)N1CCN(c2ccccc2)CC1 (stereo not drawn) | -0.0337 |
| O=C(CSc1nnc(-c2ccccn2)n1-c1ccccc1)Nc1ccc2c(c1)OCO2 | 0.144 |
| CC(C)N(C(=O)COC(=O)c1ccccc1C(=O)N1CCN(c2ccc(F)cc2)CC1)C(C)C | 0.00273 |
| CS(=O)(=O)N(CC(=O)N1CCN(c2ccc(F)cc2)CC1)C1CCCCC1 | 1.32 |
| COC(=O)c1cc(OC)ccc1-c1ccc(OC)cc1 | 0.191 |
| CCN1CCN(Cc2nc3c(c(=O)n(C)c(=O)n3C)n2CC(=O)c2ccccc2)CC1 | 0.531 |
| C=CCSc1nnc2c(n1)-c1cccc3cccc-2c13 | 0.673 |
| CCN(CC)c1ccc(NC(=O)c2ccc(Cl)nc2)cc1 | -0.986 |
| CCOc1ccccc1N(CC(=O)NC1CCCCC1)C(=O)CCCC(=O)Nc1ccccn1 | -8.92 (active) |

— PubChem BioAssay AID449739 (Vanderbilt High Throughput Screening Facility, 2010)
